PubChem BioAssay (NCATS)
Where “and” joins values, the source holds several entries; their conditions need not be identical. Identical values can stand only once. Inconclusive results are not listed. Calls of active or inactive are those of the source. Unless noted, calls follow the shape of the dose curve; as a rule, active = well fitted curve in the direction sought with a large enough effect; inconclusive = small, poorly fitted or top-dose-only effect, or another doubt; inactive = no such curve, though single readings can be large; an effect the other way counts as inactive or inconclusive.

Key:
[1] = Cell Viability - BJ (AID 421; calls by dose curve;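 also: potency is read from the fitted curve at half-maximal effect; cells exposed to compound for 40 hours at 37 °C before readout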); details: BJ fibroblast viability, qHTS
Summary of the method: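 Quantitative HTS: ATP depletion in BJ cells after 40 hr compound exposure in complete culture medium, detected with CellTiter-Glo; AC50 from standard Hill fits.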

[2] = Cell Viability - HepG2 (AID 433; calls by dose curve;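 also: potency is read from the fitted curve at half-maximal effect; potency for ATP loss meaning cytotoxicity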); details: qHTS
Summary of the method: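 HepG2 cells, 1500 per well, treated 40 hr at 37 °C in complete medium; viability from intracellular ATP by CellTiter-Glo luminescence. Normalized to DMSO and 100 uM tamoxifen; AC50 from Hill fit of qHTS concentration-response.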

[3] = Cell Viability - MRC5 (AID 434; calls by dose curve;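 also: potency is read from the fitted curve at half-maximal effect; potency reflects cytotoxicity seen as loss of intracellular ATP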); details: MRC5 lung fibroblast viability, qHTS
Summary of the method: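 ATP luminescence read-out (CellTiter-Glo, 20 min RT) after 40 hr, 37 °C compound exposure of 1500 MRC5 cells/well. Data normalized to DMSO (basal) and 100 uM tamoxifen (100% inhibition); AC50 from standard Hill equation.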

[4] = biological target: Mitogen-activated protein kinase 10 (Mus musculus) (UniProt Q61831); test: JNK3 AlphaScreen Assay (AID 530; active = well fitted curve in either direction with a large enough effect, not every such curve was filed as active;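 also: kinase came from lysate of stimulated human HepG2 cells; signal reports phosphorylation of biotinylated GST-cJun 1-79 at Ser73 with 10 µM ATP; % is scaled to controls: 0 for no effect and ±100 for the full control effect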); details: JNK3 lysate, c-Jun phosphorylation; series mostly up to 57.1 µM
Summary of the method: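 Activity was read by AlphaScreen after JNK3-containing HepG2 lysate (cytokine pre-activated) phosphorylated biotinylated GST-cJun with 10 uM ATP at room temperature. Phospho-Ser73 cJun antibody with Protein-A acceptor beads provided detection.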

[5] = Cell Viability - Renal Proximal Tubule (AID 545); details: renal proximal tubule cells viability; at 91.7 µM (top of the series), primary cells of rat origin unless noted; also: nearly all actives have a fitted effect of over 40% in size
Summary of the method: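 Rat renal proximal tubule primary cells, 1000/well, exposed to compounds for 40 hr at 37 °C in complete medium; cellular ATP read by CellTiter-Glo luminescence. AC50 from concentration-response fitted with standard Hill equation.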

[6] = Cell Viability - Mesenchymal (AID 546); details: mesenchymal cells viability, qHTS; series mostly up to 91.7 µM;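 also: cells exposed to compound for 40 hours before reading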
Summary of the method: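 Human renal mesenchymal cells (glomerulus-derived), 1000 cells/well, 5 hr 37 °C pre-incubation; compound 40 hr, 37 °C; CellTiter-Glo, 20 min RT; luminescence; AC50 via Hill equation.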

[7] = Cellular Toxicity (caspase-3) Jurkat (AID 655); details: Jurkat caspase-3 activation, luminescence, DMSO = 0%, tamoxifen = 100%; at 92.2 µM (top of the series);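 also: cells exposed to compound for 16 h at 37 °C before reading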
Summary of the method: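 Jurkat cells (5000/well) in complete medium exposed 16 h at 37 C; caspase-3/7 activity read by Caspase-Glo luminescence after 20 min at room temperature. Normalized to DMSO and 100 uM tamoxifen; AC50 from Hill fits.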

[8] = Cellular Toxicity (caspase-3) HUV-EC-C (AID 656); details: HUV-EC-C cells, caspase-3 activation (apoptosis), vehicle = 0, 100 µM tamoxifen = 100%; series mostly up to 92.2 µM
Summary of the method: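 HUV-EC-C cells (1000/well) in complete medium, compound-treated 16 h at 37 °C; caspase-3/7 activity read by Caspase-Glo 3/7 luminescence. Normalized to DMSO (basal) and 100 uM tamoxifen (100%); AC50 from Hill-equation concentration-response fits.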

[9] = Cellular Toxicity (caspase-3) SHSY5Y (AID 657); details: SH-SY5Y caspase-3 activation, DMSO zero, 10 µM staurosporine = 100%; series mostly up to 91.7 µM
Summary of the method: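 SH-SY5Y human neuroblastoma cells, 1500/well, exposed to compound for 16 hours at 37 °C in complete medium. Caspase-3/7 activity read by Caspase-Glo luminescence after 1 hr at room temperature, normalized to DMSO and 10 uM staurosporine; AC50 from Hill fit.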

[10] = Cellular Toxicity (caspase-3) BJ (AID 658); details: BJ fibroblasts, luminescence, normalized: DMSO 0%, staurosporine 100%; series mostly up to 91.7 µM
Summary of the method: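 qHTS, BJ fibroblasts, 1000 cells/well; 5 hr preincubation, 16 hr compound, 37 °C; Caspase-Glo 3/7 reagent, 1 hr RT; luminescence. DMSO = 0%, 10 uM staurosporine = 100%. Hill-equation AC50.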

[11] = Cellular Toxicity (caspase-3) MRC-5 (AID 659); details: MRC-5 cells, luminescence, normalized: DMSO 0%, 10 µM staurosporine 100%; series mostly up to 91.7 µM
Summary of the method: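 MRC-5 fibroblasts, 1500/well; 16 h cpd, 37 °C; Caspase-Glo 3/7, 1 h RT; lumi read. Norm: DMSO = 0%, 10 uM staurosporine = 100%. Hill-fit AC50 from qHTS conc-response.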

[12] = Cellular Toxicity (caspase-3) Mesangial (AID 660); details: mesangial cells, normalized: DMSO 0%, 100 µM tamoxifen 100%; series mostly up to 91.7 µM;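 also: cells exposed to compound for 16 h before the caspase read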
Summary of the method: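 Caspase 3/7 activation measured by Caspase-Glo 3/7 luminescence (20 min, room temperature) following 16 h exposure of mesangial cells (1000/well); AC50 from Hill-equation fit, normalized to DMSO and 100 uM tamoxifen.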

[13] = Cellular Toxicity (caspase-3) SK-N-SH (AID 661); details: SK-N-SH caspase-3 activation, qHTS, DMSO as zero, staurosporine as full; series mostly up to 91.7 µM
Summary of the method: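 Caspase 3/7 activation was read by luminogenic substrate cleavage after 16 hour treatment of SK-N-SH cells. Signal was scaled between DMSO and 10 uM staurosporine, and concentration-response data were fitted with the Hill equation for AC50.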

[14] = Cellular Toxicity (caspase-3) H-4-II-E (AID 663); details: H-4-II-E rat hepatoma, scaled: DMSO 0%, 100 µM tamoxifen 100%; series mostly up to 92.2 µM;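 also: cells exposed to compound for 16 hr before readout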
Summary of the method: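 H-4-II-E rat hepatoma, 1500 cells/well, 5 hr settle at 37 °C; compound 16 hr, 37 °C, complete medium; Caspase-Glo 3/7, 20 min RT; luminescence. DMSO = 0%, 100 uM tamoxifen = 100%; Hill-equation AC50.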

[15] = Cellular Toxicity (caspase-3) Renal Proximal Tubule (AID 667); details: renal proximal tubule cells; at 91.7 µM (top of the series), primary cells freshly taken from rat, solvent-only wells 0%, staurosporine 100% unless noted;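 also: cells exposed to compound for 16 hours at 37 °C before detection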
Summary of the method: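 Freshly isolated primary rat kidney proximal tubule cells, 1000/well, treated 16 hr at 37 °C, then Caspase-Glo 3/7 luminescence after 1 hr. Normalized to DMSO and 10 uM staurosporine; AC50 from Hill fit.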

[16] = qHTS Assay for Identification of Small Molecule Inducers of Hypoxia Response (AID 2120; active = well fitted curve in the direction sought with a large enough effect in the signal ratio, with a control signal flat, not every such curve was filed as active; the % refers to the signal ratio; also: 0% is about no effect); details: hypoxia response reporter cells, beta-lactamase ratio readout; series mostly up to 104 µM
Summary of the method: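 Reporter induction read as the CCF4 blue/green (460nm/530nm) emission ratio after 2.5 h dye loading at room temperature. ME-180 HRE-beta-lactamase cells received titrated compounds for 17 h at 37 degrees Celsius; AC50 values derived.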

[17] = qHTS assay for small molecule agonists of retinoid X receptor alpha signaling (AID 588544); details: HEK293T RXRa-UAS-bla, beta-lactamase reporter, 18 h; 530 nm emission
[18] = qHTS assay for small molecule agonists of the antioxidant response element (ARE) signaling pathway measured by Nrf2-dependant transcriptional activity - cell viability counter screen (AID 720653; active = well fitted curve in the direction sought with a large enough effect in the repeat runs; an effect the other way counts as inactive or inconclusive; also: % is scaled to controls: 0 for no effect and ±100 for the full control effect); details: ARE-bla HepG2 viability, CellTiter-Glo ATP luminescence, 16 h; stronger effect = lower value
Summary of the method: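 ARE-bla HepG2 cells treated with compounds for 16 h at 37C; this counter screen measures viability as intracellular ATP by CellTiter-Glo luminescence after 30 min at room temperature.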

[19] = qHTS assay for cell viability of HEK293 cells (AID 743288); details: ATP luminescence (CellTiter-Glo), 18 h; max response: stronger effect = lower value; also: % is scaled to controls: 0 for no effect and ±100 for the full control effect; nearly all actives have a fitted effect of over 50% in size
Summary of the method: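 Steps: plate 2,000 parental HEK293 cells per well; incubate ≥5 h, 37 C; add compounds in DMSO; incubate 18 h, 37 C; add CellTiter-Glo; wait 30 min at room temperature; read luminescence.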

[20] = qHTS assay for cell viability of the p53RE-bla HCT-116 cell line (AID 743292); details: p53RE-bla HCT-116 viability, ATP luminescence, 16 h; series mostly up to 95 µM; also: % is scaled to controls: 0 for no effect and ±100 for the full control effect; nearly all actives have a fitted effect of over 55% in size
Summary of the method: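 CellSensor p53RE-bla HCT-116 cells (4,000/well) pre-incubated 5 h at 37 C, then exposed to compounds in DMSO for 16 h at 37 C. Viability read as ATP content by CellTiter-Glo luminescence after 30 min at room temperature.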

CC(O)CCl (stereo not given)
inactive: Potency [1] > 92 µM | Potency [2] > 92 µM | Potency [3] > 92 µM | outcome [4] | activity change, negative = cytotoxicity [5] -0.642% | outcome [6] | caspase-3 activation [7] 1.88% | outcome [8] | outcome [9] | outcome [10] | outcome [11] | outcome [12] | outcome [13] | outcome [14] | caspase-3 activation [15] 7.82% | outcome [16] | max response [18] -0.544% and -11.8% | max response [19] 2.39% and -2.48% | Potency [20]
-11.9% and -9.91%: max response [17]

CN=C=S
-13.3% and 3.16%: max response [17]
inactive: Potency [1] > 92 µM | Potency [2] > 92 µM | Potency [3] > 92 µM | outcome [4] | activity change, negative = cytotoxicity [5] -2.52% | outcome [6] | caspase-3 activation [7] -1.9% | outcome [8] | outcome [9] | outcome [10] | outcome [11] | outcome [12] | outcome [13] | outcome [14] | caspase-3 activation [15] -3.52% | outcome [16] | max response [18] 4% and -4.66% | max response [19] -4.04% and -6.57% | Potency [20]

NC(=S)Nc1ccccc1
-11.1% and -12.4% and -6.79%: max response [17]
inactive: Potency [1] > 92 µM | Potency [2] > 92 µM | Potency [3] > 92 µM | outcome [4] | activity change, negative = cytotoxicity [5] -4.19% [at 91.7 µM] and 2.38% [at 91.7 µM] | outcome [6] | caspase-3 activation [7] 1.95% and -1.01% | outcome [8] | outcome [9] | outcome [10] | outcome [11] | outcome [12] | outcome [13] | outcome [14] | caspase-3 activation [15] 12.5% [at 91.7 µM] and -6.92% [at 91.7 µM] | outcome [16] | max response [18] -3.66% and 8.32% and -3.85% | max response [19] -1.42% and -0.575% and -4.82% | Potency [20]

Brc1ccccc1
inactive: Potency [1] > 92 µM | Potency [2] > 92 µM | Potency [3] > 92 µM | outcome [4] | activity change, negative = cytotoxicity [5] -2.95% | outcome [6] | caspase-3 activation [7] -1.45% | outcome [8] | outcome [9] | outcome [10] | outcome [11] | outcome [12] | outcome [13] | outcome [14] | caspase-3 activation [15] -10.7% | outcome [16] | max response [18] -10.2% and 1.06% | max response [19] 3.06% and -4.67% | Potency [20]
-12.9% and -10.7%: max response [17]

ClCBr
-17.3%: max response [17]
inactive: Potency [1] > 92 µM | Potency [2] > 92 µM | Potency [3] > 92 µM | outcome [4] | activity change, negative = cytotoxicity [5] -6.27% | outcome [6] | caspase-3 activation [7] -0.634% | outcome [8] | outcome [9] | outcome [10] | outcome [11] | outcome [12] | outcome [13] | outcome [14] | caspase-3 activation [15] -5.04% | outcome [16] | max response [18] -6.45% | max response [19] 4.95% | Potency [20]
